# Measurements: article PMC4552634, “A New Set of Chemical Starting Points with Plasmodium falciparum Transmission-Blocking Potential for Antimalarial Drug Discovery” (PLoS ONE, 2015)
# About 3,200 (25%) of roughly 13,000 compounds showed an effect of 50% or more. The list shows a part of the results.
# Test system: P. falciparum stage V gametocytes
# Parameters: BacTiter-Glo ATP luminescence viability of purified stage V gametocytes in 384-well plates, per cent inhibition versus DMSO
# Settings: 48 h, 5 µM; inhibitor
row,SMILES,% Inhibition
1,COc1ccc(Cl)cc1N1CCN(CCCNC(=O)c2ccc(-c3nc4cc(Cl)c(F)cc4[nH]3)c(F)c2)CC1 [TCMDC-140098],-15.17%
2,Cc1cccc(C(=O)Nc2ccnc(N(C)CCCN(C)Cc3cccc(O)c3)c2)c1 [TCMDC-134953],-14.35%
3,O=C(Cc1cnc[nH]1)Nc1ccc(-c2cccc(-c3nc4ccc(F)cc4[nH]3)c2)cc1 [TCMDC-136941],11.61%
4,CCc1cn(CCCOC)c2ccc(C(=O)N[C@@H](Cc3ccccc3)[C@H](O)CNCc3cccc(C(F)(F)F)c3)cc12 [TCMDC-135241],4.563%
5,Nc1nc(N)c2cc(CNc3ccc(Cl)c(Cl)c3)ccc2n1 [TCMDC-141974],-49.67%
6,COc1ccc2[nH]cc(C3CCN(CCC4CCN(C(=O)/C=C/c5ccc(Cl)c(Cl)c5)CC4)CC3)c2c1 [TCMDC-139658],-35.62%
7,O=C(NCCCCN1CCC(c2ccc3c(c2OC(=O)c2ccc(NC(=O)c4ccc(Cl)cc4)cc2)CCCC3)CC1)c1ccc(NC(=O)c2ccc(Cl)cc2)cc1 [TCMDC-138644],102.3%
8,Cc1ccc(S(=O)(=O)N2CCCN(C(=O)c3cc(-c4ccccc4)n[nH]3)CC2)cc1 [TCMDC-125243],32.96%
9,CCOc1cc(C(=O)Nc2ccc3nc(N4CCN(C)CC4)cc(C)c3c2)cc(OCC)c1OCC [TCMDC-123589],-11.34%
10,O=C(CC1CCCC1)N(Cc1ccc(-c2ccc(CNC3Cc4ccccc4C3)cc2)cc1)CC1CCCCN1 (stereo not shown) [TCMDC-141446],118.1%
11,COc1ccc(Nc2nccc(-c3cccc(NC(=O)c4cc5cc(F)ccc5[nH]4)c3)n2)cc1 [TCMDC-133307],7.51%
12,N#Cc1ccc(N2CCN(C(=O)c3cccc(-c4noc(C(F)(F)F)n4)c3)CC2)nc1 [TCMDC-132424],8.571%
13,COc1ccc(C(=O)Nc2ccc(Nc3nc(C)cc(N(C)C)n3)cc2)c(OC)c1 [TCMDC-124727],63.21%
14,O=C(NC1CCC(CN2CCC(c3c[nH]c4ccccc34)CC2)CC1)c1csc(-c2ccc(C(F)(F)F)cc2Cl)n1 (stereo not shown) [TCMDC-140352],52.36%
15,O=C(NCc1ccc(C(=O)NC2CCCCC2)cc1)c1ccc(O)c(-c2ccc(Cl)c(Cl)c2)c1 [TCMDC-140825],-4.793%
16,O=C(Nc1cccc(CN2CCN(C(=O)c3ccccc3)CC2)c1)c1ccco1 [TCMDC-136321],-15.6%
17,CC1(C)N=C(N)N=C(N)N1c1ccccc1 [TCMDC-123984],-31.19%
18,CCOC(=O)c1cc(Cl)ccc1OCCCON1C(N)=NC(N)=NC1(C)C [TCMDC-131705],-0.9845%
19,C=CCNC(CCCCC)c1ccc(OCCOc2ccc(C(CCCCC)NCC=C)cc2)cc1 (stereo not shown) [TCMDC-137483],106.6%
20,O[C@H](c1cc(C(F)(F)F)nc2c(C(F)(F)F)cccc12)[C@@H]1CCCCN1 [TCMDC-123920],23.74%
21,O=C(NCCCNc1ccnc2cc(Cl)ccc12)c1ccccc1F [TCMDC-125231],46.84%
22,Oc1ccc(CCNc2nc(NCCCOc3cccc(CN4CCCCC4)c3Cl)nc(N3CCNCC3)n2)cc1 [TCMDC-134045],-20.8%

row,SMILES,% Inhibition
1,CCCCOc1c(CCC)cc(Cc2cnc(N)nc2N)cc1CCC [TCMDC-137692],-41.23%
2,CC(=O)N/N=C/[C@H](CCc1ccccc1)NC(=O)[C@H](CC(C)C)NC(=O)c1ccc(OCCN2CCOCC2)cc1 [TCMDC-135916],2.96%
3,Cc1oc(-c2ccccc2)nc1CCOc1ccc(C[C@H](Nc2ccccc2C(=O)c2ccccc2)C(=O)NCc2ccccn2)cc1 [TCMDC-138315],-1.633%
4,O=C(Nc1ccc2c(c1)CCN(C1CCC1)CC2)c1ccc(-c2cn3ccccc3n2)cc1 [TCMDC-135460],75.27%
5,CCCCc1ccc(-c2c(N)nc(N)nc2CC)cc1 [TCMDC-138064],-26.34%
6,COc1ccc2nccc(N3CCN(CCNCc4ccc5c(n4)NC(=O)CS5)CC3)c2n1 [TCMDC-141967],-20.32%
7,CN(c1ccc2c(c1)nc(Nc1cc(C(C)(C)C)on1)n2C)c1ccnc(Nc2ccc(CS(C)(=O)=O)cc2)n1 [TCMDC-141892],-9.766%
8,CCC(C)c1cnc2nc(N)nc(N)c2c1C (stereo not drawn) [TCMDC-137718],7.013%
9,Cc1cc(-c2ccc(O)c(CNC3CCCCC3)c2)cnc1N [TCMDC-138129],-11.73%
10,CCc1cn2c3c(cc(C(=O)N[C@@H](Cc4ccccc4)[C@H](O)CNC4CCCC4)cc13)N(C)S(=O)(=O)CC2 [TCMDC-135803],56.31%
11,Cc1nc(-c2cccc(NCc3ccccc3)c2)[nH]c1C [TCMDC-133419],-26.98%
12,CCOC(=O)c1ccc(CC(C)NCC(O)c2cccc(C(F)(F)F)c2)cc1 (stereo not drawn) [TCMDC-131491],8.983%
13,Cc1c(Cl)ccc2c(C(=O)Nc3ccncc3)cc(-c3cccnc3)nc12 [TCMDC-125224],6.226%
14,c1cc(CN2CCc3ccccc3CC2)cc(-c2c[nH]c3nc(NC4CCCC4)ncc23)c1 [TCMDC-133774],-80.37%
15,Nc1nc(N)c2c(ccc3c2ccn3Cc2ccccc2)n1 [TCMDC-141977],66.05%
16,Cc1cccc2nc(C(=O)Nc3nc(CN4CCC(C)CC4)cs3)cn12 [TCMDC-125340],11.88%
17,OC(CNCc1ccccc1OC(F)F)c1cccc(C(F)(F)F)c1 (stereo not shown) [TCMDC-140395],21.35%
18,CCN(CC)c1ccc(C=CC(=O)NCCN2CCC(N(C)C3CCCCC3C)CC2)cc1 (stereo not drawn) [TCMDC-124445],-34.59%
19,COc1cc(C)nc2ccc(NC(=O)c3cc(C(F)(F)F)cc(C(F)(F)F)c3)cc12 [TCMDC-139381],-62.94%
20,CC(=O)Nc1ccc(C(=O)Nc2cccc(-c3cccc(-c4nc5c(C)cccc5[nH]4)c3)c2)cn1 [TCMDC-136830],-4.811%
21,N=C(N)c1cccc(-c2cc(-c3cccc(C(=N)N)c3)on2)c1 [TCMDC-137789],11.2%
